What was measured:
Assay in all cases: PBM binding z-score (relative to random genomic background probes); higher = stronger binding; sequences stand for … in GC…GCGATTGACAGCGTAGAATGAAGG
[1] = test system: RARb homodimer (NR concentration 270 nM)
How it was run: (§1)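 Scanned fluorescence from custom Agilent 4×180K protein-binding microarrays was regression-normalized. Binding z-scores use random background probes as reference. Ligand-free nuclear receptor dimers were incubated on the arrays for 1 h and detected with antibodies against each partner (one per run).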

[2] = test system: RARg:RXRa (NR concentration 270 nM, RXRa partner concentration 90 nM)
How it was run: as §1

[3] = test system: RARg homodimer (NR concentration 270 nM)
How it was run: as §1

[4] = test system: RXRa DBDmut IVT, anti-RXR (DBD mutation: RXRa K156A/R161A, NR concentration 90 nM)
How it was run: as §1

[5] = test system: RXRa homodimer (NR concentration 180 nM)
How it was run: as §1

[6] = test system: THRa:RXRa (NR concentration 90 nM, RXRa partner concentration 90 nM)
How it was run: as §1

[7] = test system: THRa homodimer (NR concentration 90 nM)
How it was run: as §1

[8] = test system: VDR homodimer (NR concentration 270 nM)
How it was run: as §1

| Sequence | PBM binding z-score [1] | PBM binding z-score [2] | PBM binding z-score [3] | PBM binding z-score [4] | PBM binding z-score [5] | PBM binding z-score [6] | PBM binding z-score [7] | PBM binding z-score [8] |
| --- | --- | --- | --- | --- | --- | --- | --- | --- |
| TCTTGTAGATCAATAGAGGTTAAGAGAGTGCGCT | 1.02 | 0.864 | 0.443 | 0.589 | 1.46 | 2.56 | -0.485 | 0.473 |
| ACTAGCAGGCCAAGGGTCACTGAAGATTAGTCCG | 3.8 | 4.5 | 3.97 | 0.371 | 4.49 | 2.68 | -0.0402 | 0.94 |
| TAGCCTAGGTCCTGGGCCAGTATACCACGCGAAC | -0.386 | -0.497 | -0.364 | -1.66 | -0.311 | -0.414 | -0.714 | -0.78 |
| GCTTGCAGGCCATTTGGGTCACTCAATGACGGGC | 1.87 | 1.31 | 1.56 | 0.31 | 0.653 | 2.07 | 0.686 | 0.751 |
| CGTCCAAGGTCAATGCTAGGTCAGCGAAAGCATT | 4.51 | 7.74 | 7.14 | 3.47 | 5.38 | 4.61 | 3.1 | 3.23 |
| TCATATAGGTAATACAGGTGAATGTCGGCATCTA | 0.689 | 0.761 | 0.652 | 1.69 | 1.24 | 0.991 | 0.573 | -0.00173 |
| CAAACTACGTCAAGAGGTCAAAGTCCGCTTCCCG | 4.32 | 5.45 | 4.73 | 2.5 | 6.72 | 3.72 | 1.78 | 4.48 |
| ATCTCTAGGTAAGACACAGTTCAGTGAAGAACGC | 1.33 | 0.686 | 0.694 | 0.59 | 0.755 | 0.849 | 0.689 | 1.37 |
| AGACAAAGTTCATCTAGGTAACGTAAGATATGCT | 4.12 | 5.68 | 5.87 | 5.05 | 4.64 | 3.07 | 0.133 | 5.21 |
| CGAACTAGGTCATTGACATGACAGTGAATAGTAA | 2.55 | 3.68 | 4.2 | 2.17 | 2.84 | 2.68 | 0.792 | 1.36 |
| GCTGCTAGGTAAACTGATGGTCAGCTAAAGCTCG | -0.0474 | -0.174 | -0.241 | -0.0334 | -0.342 | -0.142 | -0.754 | -0.973 |
| TCTGCTAGGTCAGTTGGTCTGCTAACGAGCTGCC | 2.11 | 1.92 | 3.27 | 0.135 | 0.318 | 1.08 | -0.124 | -0.575 |
| AGAACGAGGACACGCTGAGTTGATAGCAGAGTAG | 0.357 | 0.807 | 1.74 | 0.835 | -0.00543 | 3.15 | 2.29 | 1.14 |
| CCTTACGGGTCACGAGGTTATAGCGCGACGAGCG | 3.63 | 5.98 | 5.29 | 1.62 | 6.87 | 3.59 | 1.07 | 1.9 |
| CGAACTAGGTCATTGACAGGACATTGAATAGTAA | 2.8 | 4.62 | 4.56 | 2.52 | 2.75 | 2.9 | 0.971 | 1.62 |
| TCATACAGGTAAAGGTGAAAGTCGAACGATATGA | 1.73 | 1.78 | 1.69 | 1.17 | 2.23 | 1.46 | 0.0499 | 0.141 |
| ATCTCTAGGTAACCAAGTTCACTGAATGCCGAAC | 2.26 | 1.55 | 1.41 | 1.74 | 1.36 | 2.34 | 1.27 | 3.34 |
| TGAATGAGGTTAAAGATCAGGCAACGTGGCGTCG | 0.653 | 2.44 | 1.16 | 1.02 | 3.63 | 2.71 | 0.312 | 0.286 |
| TGATATAGGTAAAAGGTGAAAGTCGGTGTGGTAA | 2.03 | 1.86 | 1.13 | -0.0828 | 2.92 | 1.8 | 0.423 | 0.42 |

| Sequence | PBM binding z-score [1] | PBM binding z-score [2] | PBM binding z-score [3] | PBM binding z-score [4] | PBM binding z-score [5] | PBM binding z-score [6] | PBM binding z-score [7] | PBM binding z-score [8] |
| --- | --- | --- | --- | --- | --- | --- | --- | --- |
| AGAACGAGGGCACGCTGAGTTGATAACAGAGTAG | 1.27 | 2.23 | 2.45 | 1.47 | 1.49 | 1.78 | 0.282 | 1.46 |
| CGTCAAAGTTCAACTAAGGTAAAGTAAAGCACGC | 3.97 | 6.03 | 6.89 | 3.88 | 5.08 | 5.01 | 1.49 | 3.59 |
| GGAACGAGGGCATTCGAGTTGATTGCATGGCGAT | 0.671 | 1.07 | 1.15 | 3.28 | 0.842 | 3.52 | -0.335 | 3.28 |
| TCATATAGGTAAATGCTAGGTGAAAGTTCGATCT | 1.2 | 0.926 | 0.552 | 1.97 | 1.35 | 1.75 | 0.835 | 0.742 |
| GCTCGGAGGCCAAGGTCAGAGCTTTGTCCGTAGA | 3.1 | 2.72 | 3.69 | 0.649 | 1.93 | 2.64 | 1.27 | 0.281 |
| CGAACGAGGTCAAGGACAGTGAATCTCCGCACGC | 4.19 | 6.33 | 6.59 | 4.23 | 7.03 | 4.43 | 3.19 | 3.5 |
| CATAGAGGGTCAGCTAGGCCAGAGTAGGGACGGC | 3.06 | 3.83 | 4.33 | 0.356 | 3.3 | 2 | 0.171 | 0.395 |
| CAAACTAGGTCACATAGGTCAAAGTCCGTGCGTA | 4.67 | 5.93 | 6.3 | 2.56 | 5.67 | 4.09 | 1.78 | 3.91 |
| AGAACGAGGGCACGCTGAGTTGATCGCAGAGTAG | 1.14 | 2.19 | 2.41 | 1.74 | 1.27 | 1.85 | -0.239 | 1.73 |
| TCTATTAGTTGAAGGGTAACCGACGAGTCCGTTT | 0.751 | 0.464 | 0.398 | 1.95 | 0.736 | 0.32 | 0.529 | 1.44 |
| TCGAGTAGGTTACCAATGGGGCCTTCAGCTTTCT | 0.0421 | 0.0942 | -0.234 | 0.173 | 0.293 | -0.167 | -0.919 | -0.944 |
| CCTAGTTGGTAAAGGTCACACACGCTATAGGTAC | 5.1 | 6.22 | 6.12 | 2.1 | 6.73 | 4.12 | 2.03 | 3.54 |
| CCTTACGGGTCACTGACAGGATATAGCATTTGGA | 2.9 | 4.97 | 4.62 | 1.76 | 5.05 | 2.62 | 0.268 | 0.961 |
| GCAGACAGGTGGAACGCAGGTAACTCAGGGTGGC | -0.721 | -0.378 | -0.569 | -0.849 | -0.144 | 0.751 | -0.601 | -0.591 |
| ATGTCTAGGTAACCAAGTTCAGTGAATGCCGAAC | 1.34 | 0.808 | 0.759 | 0.268 | 0.737 | 1.42 | 0.382 | 2.08 |
| CCTACTGGGCCATCAGTTCATTGATATCAACGTT | 0.932 | 0.31 | 0.439 | 0.88 | -0.0335 | 0.411 | 0.333 | 3.3 |
| GATACAGGGTCAAGGCCAGAGTGCGCGTATTGAT | 3.82 | 5.48 | 5.27 | 2.42 | 5.94 | 3.42 | 1.27 | 2.96 |
| ACTTACGGGTCAACGAGGTTATATCACGCGTATA | 3.73 | 5.37 | 4.95 | 2.74 | 6.14 | 4.04 | 1.45 | 3.3 |
| TCATATACGTAAAGGTGAAAGTCGAACGATATGA | 1.53 | 1.65 | 1.22 | 0.638 | 2.1 | 1.13 | -0.853 | -0.424 |

| Sequence | PBM binding z-score [1] | PBM binding z-score [2] | PBM binding z-score [3] | PBM binding z-score [4] | PBM binding z-score [5] | PBM binding z-score [6] | PBM binding z-score [7] | PBM binding z-score [8] |
| --- | --- | --- | --- | --- | --- | --- | --- | --- |
| TCTAGCAGGCCAGAGTGTCACTCAAGAGGTACGG | 0.119 | 0.145 | 0.167 | -0.194 | 0.302 | -0.304 | -1.19 | -0.738 |
| AGAATGAGGTTACCAAAGATCCGGGAAACGCTTG | 0.848 | 1.96 | 1.65 | 1.05 | 2.5 | 2.61 | 0.714 | 0.252 |
| ACAGACAGGTGATGAAGGTACCTCAGGCTATCAT | -0.181 | 0.158 | 0.411 | -0.579 | 0.4 | 0.509 | -0.21 | -0.451 |
| GCTCGGAGGACAAGGTTAGAGCTTTGTCCGTAGA | 0.733 | 0.376 | 1.01 | -0.384 | 0.102 | 1.28 | -0.0516 | -0.796 |
| CGTCCAAGGTCAGAGAGGTCAGCGAATGCCGAGT | 5.53 | 6.82 | 7.65 | 3.12 | 6.52 | 4.47 | 2.86 | 5.7 |
| CGAACTAGGTCATTGACAGGTCAGTGAATAGTAA | 4.18 | 6.77 | 5.57 | 2.35 | 4.6 | 3.32 | 0.924 | 2.04 |
| CGTCCAAGGTCAAAGCTCAGTGAAGAGATGACGG | 3.72 | 5.9 | 6.4 | 3.56 | 5.49 | 3.63 | 2.02 | 2.15 |
| CGTCCAAGGTCAAAGGTCAGTGAAGAGATGACGG | 5.42 | 8.7 | 7.94 | 3.87 | 10 | 4.99 | 2.62 | 4.06 |
| CCTTACGGCTCACTCCAGGTTATAGCATCGGAGT | 0.313 | -0.122 | 0.148 | 0.487 | -0.0506 | 1.15 | 0.628 | 0.0912 |
| ACCGAAAGGTCGACGAGGTGAGTATACACCGTTT | 3.18 | 4.28 | 4.13 | 1.58 | 4.27 | 3.61 | 0.645 | 1.01 |
| ATCTCTAGGTAAAGATAGTTCCGTGAATGCAAAT | -0.314 | -0.154 | 0.427 | -0.0164 | 0.0158 | 0.316 | 0.233 | 0.309 |
| CCTAGTTGGTCAAGGTCACAGACGCTATAGGTAC | 4.33 | 4.74 | 5.11 | 2.16 | 4.88 | 4.13 | 4.27 | 3.55 |
| GCAGACAGGAGAAACGCAGGTAACTCAGGGTGGC | -0.808 | -0.38 | -0.484 | -0.907 | -0.112 | 0.301 | -0.985 | -0.432 |
| CGTCAAAGTCCAACTAAGGTAACGTAAAGCACGC | 1.43 | 0.748 | 1.4 | 1.14 | 0.261 | 3.44 | 1.91 | 0.579 |
| CGAACGAGGGCATGAGTTGATTGCAAATGCCGAT | 0.769 | 1.29 | 1.48 | 2.73 | 0.985 | 1.22 | -0.209 | 1.94 |
| CGTCCAAGGTCAGTGCTAGGTCAGTGAAAGCATT | 4.72 | 6.51 | 6.07 | 2.72 | 4.15 | 3.98 | 2.41 | 2 |
| CCGACTGGTGCATAAGGTTACCATAAGCCAGCCC | 1.25 | 0.548 | 0.37 | 0.0565 | 0.963 | 1.99 | 1.58 | 0.347 |
| CCTAGCAGGCCAATATGGGTCACTCAAGGCTTGA | 2.09 | 1.38 | 1.31 | -0.181 | 1.36 | 2.5 | -0.509 | -0.211 |

Reference: the supplement of paper PMC6555819
